In all, about 360,000 compounds went through this assay and about 5,000 (1.4%) were called active. Only a selection was taken, and actives are over-represented in it overall. Unmarked numbers belong to inactive results.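 The calls were made as follows: active = inhibition of 50% or more, scaled per plate between neutral and stimulator controls; inactive = the rest.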

By inhibition is commonly meant the change of the read-out against control, counted positive when it falls.

The assay in a line: mitochondrial permeability transition pore inhibitors, primary screen, biochemical, isolated mouse mitochondria, absorbance (AID 602449).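 Also: 0% = DMSO wells given calcium and 100% = 1 mM EGTA wells.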 The settings on record: Ca2+ swelling absorbance, 30 min, at 10 µM, active compounds read high.
With `O=C(CCN1C(=O)c2ccccc2C1=O)NNC(=O)c1ccc(Cl)cc1Cl`, the inhibition is -0.8%.
To `CC1=NC2(CCCc3c2no[n+]3[O-])N(O)C1(C)C` (centres undefined) belongs 0.8%; to `COC(=O)c1sccc1NC(=O)CSc1ccccc1NS(=O)(=O)c1cc(Cl)ccc1Cl`, 86.3% (active); to `COc1ccc(CCC(C)N2CCc3ccccc3C2)cc1` (centres undefined), -0.5%.
`COc1ccc(C(O)c2nc(-c3ccc4c(c3)OCO4)cs2)cc1` (centres undefined): the inhibition is 2.5%.
Turning to `COc1ccc(NC(=S)NCc2cccs2)c(OC)c1`, the inhibition was 2.2%.
For `Oc1c(Br)cccc1/C=N/Nc1c(F)c(F)c(F)c(F)c1F`, the inhibition is 102% (active).
As to `CC(C)(C)c1nnc(NC(=O)C2c3ccccc3Oc3ccccc32)s1`, the inhibition was 6.5%.
To `CN(C)c1nc2n(c(=O)n1)CCO2` belongs -0.8%; to `C=CCOc1ccccc1CNn1c(C)n[nH]c1=S`, -0.7%; to `CCc1nc2c(OCc3ccccc3)cccn2c1N(C)C(=O)c1ccco1`, 0%.
Turning to `Cc1ccc(C2CCN(C(=S)Nc3cccc(Cl)c3)C2)cc1` (centres undefined), the inhibition is 14.6%.
On to `CCC(C(=O)NCc1ccccc1)n1c(Cc2cc(F)cc(F)c2)nc2ccccc21` (centres undefined), for which the inhibition was 2.2%.
The value for `COc1ccc(CCNc2cc(N3CCN(C(=O)c4ccccc4OC)CC3)ccc2[N+](=O)[O-])cc1OC` was 55.3% (active); that for `Cn1c(=O)c(C(=O)Nc2ncccn2)c(O)c2ccccc21` was -1.3%; that for `c1ccc(C(=NNc2nc3ccccc3s2)c2ccccn2)cc1` was 0.3%.
The value for `O=C(OCC(=O)N1CCCCCC1)c1cccc(Cl)c1Cl` was 3.6%; that for `CCCCC(=O)NCc1ccc(F)cc1` was 0.7%; that for `CC1=C/C(=N\OS(=O)(=O)c2ccccc2)C=CC1=O` was 103% (active).
On to `CCC(C)NC(=O)N[C@@H](CCSC)C(=O)O` (some centres undefined), for which the inhibition is -0.7%.
Turning to `COc1ccccc1NC(=O)CCSc1nnc(-c2ccc(O)cc2)o1`, the inhibition was -1.6%.
The value for `COc1ccc(S(=O)(=O)N2CCN(C(C)C(=O)Nc3ccc(C(C)C)cc3)CC2)cc1` (centres undefined) was 0.5%; that for `COc1cccc(N(C(=O)c2snc(C(N)=O)c2N)C(C(=O)NCC2CCCO2)c2c[nH]c3ccccc23)c1` (centres undefined) was -1.8%.
In the case of `Cc1nc(N2CCOCC2)c2c(C)c(C(=O)Nc3ccc(C(F)(F)F)cc3)sc2n1`, the inhibition is 72.5% (active).
For the molecule `CCC(c1nc2ccccc2[nH]1)n1c(=O)c(-c2cccs2)nc2ccccc21` (centres undefined), the inhibition was 2.6%.
As for `O=C(NC(=O)c1cc(OCC(F)(F)F)ccc1OCC(F)(F)F)Nc1ccccc1`, the inhibition was 12.2%.
The value for `CCc1cc(=O)oc2cc(C)cc(OC(C)C(=O)O)c12` (centres undefined) was 1.3%.
As to `COC(=O)[C@@]12C[C@@H](CC(=O)NCc3cccc(C(F)(F)F)c3)C(=O)N(Cc3ccco3)C1=CCC(C)(C)C2`, the inhibition is -0.5%.
For the molecule `CCOC(=O)c1sc2nc(C)nc(SCC(N)=O)c2c1C`, the inhibition is 0.2%.
Turning to `CN1CCN(CCNC(=O)Nc2ccccc2[N+](=O)[O-])CC1`, the inhibition was -0.3%.
Take `CS(=O)(=O)N(CC(=O)Nc1ccc(Cl)c(Cl)c1)C1CCCCC1`: the inhibition was 61.3% (active).
With `O=C1CSc2ccc(S(=O)(=O)NCc3ccccc3)cc2N1`, the inhibition is -1.3%.
Take `CSc1nsc(NC(=O)Nc2ccccc2)n1`: the inhibition was 85.4% (active).
In the case of `COc1ccc(S(=O)(=O)N2CCC(C(=O)NCCC(=O)Nc3ccccc3OC)CC2)cc1`, the inhibition was 1%.
Take `Cc1c[n+]([O-])ccc1[N+](=O)[O-]`: the inhibition was -0.3%.
As to `CC(Sc1nnc(C2CC2)n1C1CC1)C(=O)Nc1ccc(C(N)=O)cc1` (centres undefined), the inhibition is 0.5%.
The value for `O=C1CCCN1CCCNC(=S)Nc1ccc(F)c(Cl)c1` was 96.1% (active).
For the molecule `O=C(Cn1nc(Cc2cccnc2)c2ccccc2c1=O)NCC1COc2ccccc2O1` (centres undefined), the inhibition is -1.9%.
Turning to `O=S(=O)(Cc1cc(Cl)nc(-c2cccnc2)n1)c1ccccc1`, the inhibition was 0.8%.
On to `Clc1ccccc1Nc1nc(NCc2cccs2)nc2ccsc12`, for which the inhibition is 3%.
The value for `CC(C)CC(=O)N/C(N)=N/c1nc2ccccc2s1` was 81.8% (active); that for `COc1ccccc1CNC(=O)CCCNS(=O)(=O)c1cccc2nsnc12` was -0.6%; that for `COCCNC(=S)N1CCC(NC(=O)C23CC4CC(CC(C4)C2)C3)CC1` was -2.3%.
To `Cc1ccc(C)c(NC(=S)NNC(=S)Nc2ccc(C(C)C)cc2)c1` belongs 93.7% (active).
With `COC(=O)c1ccc2c(c1)S(=O)(=O)NC(=NCCCN1CCOCC1)S2`, the inhibition is 0.8%.
On to `COc1ccc(Sc2ccc(NC(=O)c3cccc(Cl)c3)cc2C#N)cc1`, for which the inhibition is 80.5% (active).
`COc1ccc(CCNC(=O)COC(=O)Cc2cc(OC)c(OC)c(OC)c2)cc1`: the inhibition was 0%.
As to `Cc1ccc(NC(=O)CCNC(=O)c2ccc([N+](=O)[O-])cc2)cc1S(=O)(=O)N1CCOCC1`, the inhibition is -1.6%.
`C[C@H](CO)N1C[C@H](C)[C@@H](CN(C)C(=O)NC2CCCCC2)Oc2ccc(NC(=O)c3ccncc3)cc2C1=O`: the inhibition is -0.8%.
On to `Cc1cc(F)ccc1N1CCC(N2CCN(C)C(CCO)C2)CC1` (centres undefined), for which the inhibition is 0%.
The value for `CN(c1cccc(NC(=O)c2ccc(CN3CCc4ccccc4C3)cc2)c1)S(C)(=O)=O` was 0%; that for `O=C(Nc1nnc(COc2ccccc2)s1)Nc1ccccc1F` was 6.4%.
Turning to `CC1CN(C(=S)Nc2ccc(S(N)(=O)=O)cc2)CC(C)O1` (centres undefined), the inhibition was -0.5%.
For `Cc1ccc(C)c(S(=O)(=O)n2cnc3ccccc32)c1`, the inhibition was -3.1%.
Consider `C/C(=N\NC(=O)c1ccc(C)cc1)C1C(=O)c2ccccc2C1=O`, for which the inhibition was 57.8% (active).
As for `COc1cccc(NC(=O)CN(C)C(=O)CSCc2nc3scc(-c4cccs4)c3c(=O)[nH]2)c1`, the inhibition was -0.9%.
The value for `Brc1ccc(CSc2ccc(-c3ccco3)nn2)cc1` was 57.6% (active); that for `CN1CCC(N(C)C(=O)c2ccc(Cl)c(S(=O)(=O)Nc3ccc(Cl)cc3)c2)CC1` was -0.7%; that for `COC(=O)C1=CN(c2c(C)cc(C)cc2C)C(N)=C(C#N)C1c1cccc(F)c1` (centres undefined) was 1.1%.

(Values after PubChem BioAssay AID602449 (Sanford-Burnham Center for Chemical Genomics, 2012).)
